# The full ranking holds about 8,300 sequences; the median of “log2 fold change of degron read counts, EGFP-low vs EGFP+ sorted cells (limma voom), compound-induced degradation” is about -1.1, and the highest 2% start at about 3.2. The sample as a whole holds a higher share of the highest values than the screen did.
# T1: CRBN, Q96SW2
# T1 chain: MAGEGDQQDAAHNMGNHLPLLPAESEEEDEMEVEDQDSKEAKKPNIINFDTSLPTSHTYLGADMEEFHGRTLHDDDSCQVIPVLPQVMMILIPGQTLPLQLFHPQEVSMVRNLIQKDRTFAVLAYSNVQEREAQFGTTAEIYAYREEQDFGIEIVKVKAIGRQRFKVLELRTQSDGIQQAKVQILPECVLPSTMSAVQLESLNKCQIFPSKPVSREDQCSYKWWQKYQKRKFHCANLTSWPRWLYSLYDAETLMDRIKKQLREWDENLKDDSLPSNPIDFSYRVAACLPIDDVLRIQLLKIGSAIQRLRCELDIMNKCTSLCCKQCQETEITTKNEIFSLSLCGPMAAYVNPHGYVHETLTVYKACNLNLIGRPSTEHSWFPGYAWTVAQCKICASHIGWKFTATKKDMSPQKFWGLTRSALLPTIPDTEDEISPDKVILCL
# Target: T1, CRBN, Q96SW2
# Test: log2 fold change of degron read counts, EGFP-low vs EGFP+ sorted cells (limma voom), compound-induced degradation; higher = more compound-induced degradation of the degron-EGFP fusion; degrons are variants of IKZF1/3 zinc finger 2; compound dose not given here
# Conditions: Jurkat, 18 h
# [1] = compound: compound 19 (5-tert-butyl-thalidomide)
# [2] = compound: compound 22 (5-morpholino-thalidomide)
# [3] = compound: compound 33 (diphenyl IMiD analogue)
# 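Also: pooled lentiviral library of zinc finger degron-EGFP fusions in mCherry-positive Jurkat cells, FACS-sorted after compound exposure, with degron abundance counted by next-generation sequencing.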
Sequence,log2 fold change of degron read counts [1],log2 fold change of degron read counts [2],log2 fold change of degron read counts [3],log2 fold change of degron read counts (compound: thalidomide)
"FLCDVCGAYFTQKGNLLRHIKL [46F_47L_49D_50V_52G_53A_54Y_55F_67L_, Q9UKT9]",-2.05,-2.41,-1.49,-1.52
"FSCNVCGARFTQKGNLLRHIKL [46F_47S_49N_50V_52G_53A_54R_55F_67L_, Q9UKT9]",0.49,0.453,-1.03,-0.0608
"FRCNQCGASFTQKGNLLRHIKL [46F_47R_49N_50Q_52G_53A_54S_55F_67L_, Q9UKT9]",-1.71,-2.14,-0.702,-1.17
"FDCEICGREFTQKGNLLRHIKL [46F_47D_49E_50I_52G_53R_54E_55F_67L_, Q9UKT9]",-2.21,-2.29,-2.42,-2.31
"FHCNVCGAQFTQKGNLLRHIKL [46F_47H_49N_50V_52G_53A_54Q_55F_67L_, Q9UKT9]",-0.612,0.00036,0.0621,-0.871
"FCCPICGHNFTQKGNLLRHIKL [46F_47C_49P_50I_52G_53H_54N_55F_67L_, Q9UKT9]",-2.22,-2.17,-1.7,-1.28
"FYCEQCGAHFTQKGNLLRHIKL [46F_47Y_49E_50Q_52G_53A_54H_55F_67L_, Q9UKT9]",-0.125,0.783,0.184,-1.6
"FECPICGANFTQKGNLLRHIKL [46F_47E_49P_50I_52G_53A_54N_55F_67L_, Q9UKT9]",0.136,-0.0311,2.92,3.27
"FFCPICGANFTQKGNLLRHIKL [46F_47F_49P_50I_52G_53A_54N_55F_67L_, Q9UKT9]",2.81,3.66,1.86,1.33
"FRCPICGANFTQKGNLLRHIKL [46F_47R_49P_50I_52G_53A_54N_55F_67L_, Q9UKT9]",-0.337,-0.426,1.12,1.57
"FSCPICGANFTQKGNLLRHIKL [46F_47S_49P_50I_52G_53A_54N_55F_67L_, Q9UKT9]",2.46,1.78,1.97,1.54
"FDCPICGANFTQKGNLLRHIKL [46F_47D_49P_50I_52G_53A_54N_55F_67L_, Q9UKT9]",2.63,0.285,2.3,2.15
"FTCPICGANFTQKGNLLRHIKL [46F_47T_49P_50I_52G_53A_54N_55F_67L_, Q9UKT9]",0.0113,2.63,1.93,2.85
"FYCPICGANFTQKGNLLRHIKL [46F_47Y_49P_50I_52G_53A_54N_55F_67L_, Q9UKT9]",3.19,3.46,2.38,1.52
"FLCPICGANFTQKGNLLRHIKL [46F_47L_49P_50I_52G_53A_54N_55F_67L_, Q9UKT9]",0.744,0.272,1.69,1.77

# — the supplement of paper PMC12645437, “Orthogonal IMiD-Degron Pairs Induce Selective Protein Degradation in Cells” (ACS Chemical Biology, 2025)
